These results are taken from PubChem BioAssay (Tox21).

The structures appear in SMILES notation. Several values for one entry are separate records, joined by “and”; a condition that tells them apart may be missing. Equal entries are not always repeated. Inconclusive results are not listed. A call without a number means that no potency is given here. Activity calls are given as the source filed them. The call rests on the fitted dose curve; in most records, active means well fitted inhibition curve with a large enough effect in the signal ratio in the repeat runs; inconclusive means weak or mixed curves, or effect the other way; inactive means flat fitted curve, though single readings scatter; the % refers to the signal ratio.
Potency means the concentration at half of the fitted maximal effect.

The nature of the assay: qHTS assay for small molecule disruptors of the mitochondrial membrane potential (AID 720635). Conditions: HepG2 mitochondrial membrane potential, Mito-MPS dye ratio; series mostly up to 83.2 µM. An excerpt:
U.S. Tox21 Program National Center for Advancing Translational Sciences [NCATS] NIH Chemical Genomics Center [NCGC] U.S. Environmental Protection Agency [EPA] National Institutes of Environmental Health Sciences [NIEHS] National Toxicology Program [NTP] U.S. Food and Drug Administration [FDA] Tox21 Assay Overview: Mitochondrial membrane potential (MMP), one of the parameters for mitochondrial function, is generated by mitochondrial electron transport chain that creates an electrochemical gradient by a series of redox reactions. This gradient drives the synthesis of ATP, a crucial molecule for various cellular processes. Measuring MMP in living cells is commonly used to assess the effect of chemicals on mitochondrial function. […] The dye accumulates in the mitochondria of healthy cells as aggregates, with red fluorescence. The mitochondrial potential collapses and the dye can no longer accumulate in the mitochondria and remains in the cytoplasm in monomers, with green fluorescence.
Tox21 Assay Protocol Summary: 2,000 HepG2 cells in 5 uL/well were dispensed into black, clear-bottom 1536-well plates using a Multidrop Combi (Thermo Scientific) dispenser. The assay plates were incubated overnight at 37C to allow cells to attach to the wells, followed by the transfer of 23 nL compound or DMSO vehicle by a pin tool (Kalypsys). The plates were incubated for 1 hr at 37C and 5% CO2, followed by the addition of 5 uL of 2X Mito-MPS dye (BD Biosciences) into each well using Flying Reagent Dispenser (Aurora Discovery) and then following 30 min incubation at 37C. Fluorescence intensity (490nm excitation and 535nm emission for monomers; and 540nm excitation and 590nm emissions for aggregates) was measured using an Envision plate reader.
(In qHTS, concentration-response curves come from the screen itself.)
Regarding `CC(Oc1cccc(Cl)c1)C(=O)O` (stereo not given), the Potency result was “inactive”.
Turning to `CCOP(=O)(SC(C)CC)N1CCSC1=O` (stereo not given), the Potency result is “inactive”.
With `NCCc1cc(O)c(O)cc1O`, the Potency result is “inactive”.
The result for `NC(=S)c1c(Cl)cccc1Cl` reads “inactive”; that for `CCCC(C)(COC(N)=O)COC(=O)NC(C)C` (stereo not given), “inactive”.
Consider `CCOC(=O)C1OC1(C)c1ccccc1` (stereo not given), for which the Potency entry is “inactive”.
The result for `C=CCN1C[C@H](C)N([C@H](c2ccc(C(=O)N(CC)CC)cc2)c2cccc(OC)c2)C[C@H]1C` reads “inactive”.
The result for `CCCCCCCCCCCCN(C)C` reads “inactive”.
The result for `CCCCCCCCCCCCCCCl` reads “inactive”.
As for `CCCCNC(=O)OCC#CI`, the Potency is 4.31 µM (active) and 6.86 µM (active).
In the case of `Nc1c(Br)cc(Br)c2c1C(=O)c1ccccc1C2=O`, the Potency was 2.29 µM (active).
The result for `CN(C)C(=O)Nc1cccc(OC(=O)NC(C)(C)C)c1` reads “inactive”; that for `O=C1NC(=O)C(=O)C(=O)N1`, “inactive”; that for `CC[N+]1(CCOC(=O)C(O)(c2ccccc2)c2ccccc2)CCCCC1`, “inactive”.
In the case of `N#CC(C#N)=Cc1ccc(O)c(O)c1`, the Potency is 11.9 µM (active).
For the compound `CCCCOC(=O)CCC(=O)OCCCC`, the Potency result is “inactive”.
The result for `CCCCC(CC)CO[N+](=O)[O-]` (stereo not given) reads “inactive”; that for `Oc1cccc(Cl)c1`, 53.8 µM (active).
The result for `CCC(C)(C)c1ccc(O)c(C(C)(C)CC)c1` reads 1.52 µM (active) and 1.37 µM (active).
`C[C@H]1O[C@H](OC2[C@@H](O)[C@@H](O)C(O)[C@H](O)[C@H]2O)[C@@H](N)C[C@@H]1N=C(N)C(=O)O` (stereo not given in full): the Potency result was “inactive”.
The result for `CCCCCCCCP(=O)(O)O` reads “inactive”.
The result for `C[N+]1(CCF)[C@@H]2CC[C@H]1CC(OC(=O)C(O)(c1ccccc1)c1ccccc1)C2` (stereo not given in full) reads “inactive”.
With `CC(C)CCON=O`, the Potency result was “inactive”.
`CCOc1cccc(C2(N3CCN(c4ccccc4)CC3)CCC(C)CC2)c1` (stereo not given): the Potency result is “inactive”.
The result for `Clc1ccc2ccccc2c1` reads “inactive”; that for `CC[N+]1(C)CCCC(OC(=O)C(O)(c2ccccc2)c2ccccc2)C1` (stereo not given), “inactive”.
On to `CC(O)CN1CCN(CC(=O)[O-])CCN(CC(=O)[O-])CCN(CC(=O)[O-])CC1.[Gd+3]` (stereo not given), for which the Potency result is “inactive”.
Take `CCCN(CCC)c1c([N+](=O)[O-])cc(C(C)C)cc1[N+](=O)[O-]`: the Potency is 12.2 µM (active).
The result for `CCCBr` reads “inactive”; that for `CN(C1CCCCC1)C1CCCCC1`, “inactive”; that for `CN1C[C@H](C(=O)N[C@]2(C)O[C@@]3(O)[C@@H]4CCCN4C(=O)[C@H](Cc4ccccc4)N3C2=O)C=C2c3cccc4[nH]cc(c34)C[C@H]21`, 4.22 µM (active) and 9.73 µM (active) and 18 µM (active).
With `CN1CC[C@]23c4c5ccc(O)c4O[C@H]2[C@@H](O)C=C[C@H]3[C@H]1C5`, the Potency result was “inactive”.
The result for `C=CCSSCC=C` reads “inactive”.
Regarding `CC(C)CCCCCCCOC(=O)c1ccccc1C(=O)OCCCCCCCC(C)C`, the Potency entry is “inactive”.
Take `CCOP(=O)(O)C(N)=O`: the Potency was 3.44 µM (active).
The result for `CCOP(=S)(OCC)Oc1ccc(S(C)=O)cc1` (stereo not given) reads “inactive”; that for `CCOC(=O)NC(O)C(Cl)(Cl)Cl` (stereo not given), “inactive”.
The result for `NC(=O)CF` reads “inactive”; that for `CCCCCCCCCCCC[N+](C)(C)CCOc1ccccc1`, 26.6 µM (active) and 30.6 µM (active).
As to `CCC[N+](CCC)(CCC)CCC`, the Potency result is “inactive”.
